Laboratory results as given in PubChem BioAssay (NCI).
Where “and” joins values, the source holds several entries; their conditions need not be identical. Equal values may be shown once. This is part of a sample that, as a whole, favours compounds with a hit. Of some 83,000 tested, about 20% had one in any assay.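 Plates (96-well) were seeded with cells, treated with compound at one concentration, and incubated for 48 hours before percent growth was determined.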 Some compounds were tested as several samples or in several runs, with calls that do not always agree. Calls of active or inactive are those of the source. How the source made its calls: active means growth percent below 10; inactive means the rest.

Experiments:
Assay in all cases: NCI-60 one-dose screen, 48 h (100 = growth as untreated, 0 = no growth, -100 = all killed)
[1] = system: DU-145 prostate; conditions: 10 µM unless noted
[2] = system: K-562 leukemia; conditions: 10 µM unless noted
[3] = system: MALME-3M melanoma; conditions: 10 µM unless noted
[4] = system: MDA-MB-231 breast; conditions: 10 µM unless noted
[5] = system: RXF 393 renal; conditions: 10 µM unless noted
[6] = system: SF-268 CNS; conditions: 10 µM unless noted
[7] = system: SF-295 CNS; conditions: 10 µM unless noted
[8] = system: SF-539 CNS; conditions: 10 µM unless noted
[9] = system: UACC-257 melanoma; conditions: 10 µM unless noted
[10] = system: M14 melanoma; conditions: 10 µM unless noted
[11] = system: HCT-15 colon; conditions: 10 µM unless noted
[12] = system: HT29 colon; conditions: 10 µM unless noted
[13] = system: SNB-75 CNS; conditions: 10 µM unless noted
[14] = system: SNB-19 CNS; conditions: 10 µM unless noted
[15] = system: U251 CNS; conditions: 10 µM unless noted
[16] = system: PC-3 prostate; conditions: 10 µM unless noted
[17] = system: SK-MEL-5 melanoma; conditions: 10 µM unless noted
[18] = system: UACC-62 melanoma; conditions: 10 µM unless noted
[19] = system: LOX IMVI melanoma; conditions: 10 µM
[20] = system: SK-MEL-28 melanoma; conditions: 10 µM unless noted

SMILES	growth [1]	growth [2]	growth [3]	growth [4]	growth [5]	growth [6]	growth [7]	growth [8]	growth [9]	growth [10]	growth [11]	growth [12]	growth [13]	growth [14]	growth [15]	growth [16]	growth [17]	growth [18]	growth [19]	growth [20]
S=C1SCN(Cc2cccs2)CN1Cc1cccs1	110% (inactive)	63.6% (inactive)	107% (inactive)	93.4% (inactive)	104% (inactive)	100% (inactive)	104% (inactive)	96.8% (inactive)	94.5% (inactive)	94.3% (inactive)	96.6% (inactive)	97.2% (inactive)	86.2% (inactive)	96.5% (inactive)	95.6% (inactive)	96.2% (inactive)	94% (inactive)	94% (inactive)	93% (inactive)	109% (inactive)
c1ccc(C2NCCNC2c2ccccc2)cc1 (stereo not drawn)	104% (inactive)	105% (inactive)	111% (inactive)	98.4% (inactive)	120% (inactive)	101% (inactive)	104% (inactive)	98.7% (inactive)	99.6% (inactive)	102% (inactive)	102% (inactive)	101% (inactive)	87.5% (inactive)	102% (inactive)	107% (inactive)	98.6% (inactive)	104% (inactive)	102% (inactive)	99.1% (inactive)	111% (inactive)
Cc1c(O)ccc(SC#N)c1C	115% (inactive)	104% (inactive)	129% (inactive)	84.9% (inactive)	112% (inactive)	87.1% (inactive)	129% (inactive)	94.2% (inactive)	107% (inactive)	97.4% (inactive)	96.9% (inactive)	112% (inactive)	95.3% (inactive)	96.5% (inactive)	101% (inactive)	86.1% (inactive)	106% (inactive)	94.6% (inactive)	101% (inactive)	99.5% (inactive)
O=C(/C=C/C(Cl)(Cl)Cl)Nc1ccc(Cl)cc1	97.7% (inactive)	65.7% (inactive)	121% (inactive)	113% (inactive)	87% (inactive)	112% (inactive)	115% (inactive)	103% (inactive)	102% (inactive)	105% (inactive)	88.3% (inactive)	94.7% (inactive)	110% (inactive)	103% (inactive)	100% (inactive)	104% (inactive)	90.8% (inactive)	98.5% (inactive)	-69.8% (active)	–
CN(C)c1ccc(C(=C2C=CC(=[N+](C)C)C=C2)c2ccc(N(C)C)cc2)cc1	-91.8% (active)	-10.4% (active)	-81.4% (active)	-56.5% (active)	-92.2% (active)	-74.1% (active)	-55.2% (active)	-70.6% (active)	-62.7% (active)	-80.2% (active)	-19.3% (active)	-19.7% (active)	-49.7% (active)	-75.5% (active)	-87.9% (active)	-31.3% (active)	-98.8% (active)	-54% (active)	-70.2% (active)	-79.6% (active)
NC(=S)N/N=C\c1nccc2c(C(F)(F)F)cccc12	12% (inactive)	5.11% (active)	-10.4% (active)	49.1% (inactive)	16% (inactive)	5.75% (active)	7.98% (active)	0.339% (active)	-23.9% (active)	-26.7% (active)	28.6% (inactive)	18.5% (inactive)	11.6% (inactive)	30.6% (inactive)	5.79% (active)	18.6% (inactive)	-41.5% (active)	-3.16% (active)	4.01% (active)	26.6% (inactive)
O=C(NOC(=O)c1ccccc1)c1ccccc1	112% (inactive)	40.8% (inactive)	109% (inactive)	111% (inactive)	110% (inactive)	101% (inactive)	112% (inactive)	102% (inactive)	124% (inactive)	104% (inactive)	101% (inactive)	110% (inactive)	108% (inactive)	109% (inactive)	105% (inactive)	90.2% (inactive)	105% (inactive)	109% (inactive)	100% (inactive)	119% (inactive)
NC1=C(Br)C(=O)c2ncccc2C1=O	-57.8% (active)	-44.2% (active)	-85.9% (active)	19.2% (inactive)	13.5% (inactive)	-43.9% (active)	-84.3% (active)	-91.5% (active)	-58.4% (active)	-88.7% (active)	2.56% (active)	49.1% (inactive)	-84.2% (active)	-86.7% (active)	-82.2% (active)	11.9% (inactive)	-98.3% (active)	-96.3% (active)	-71.2% (active)	-87.4% (active)
NCCCN(CCCN)CCCNCc1c2ccccc2c(CNCCCN(CCCN)CCCN)c2ccccc12	100% (inactive)	83.3% (inactive)	51.7% (inactive)	102% (inactive)	98.4% (inactive)	88.7% (inactive)	100% (inactive)	91.8% (inactive)	93.2% (inactive)	98.8% (inactive)	110% (inactive)	91.9% (inactive)	104% (inactive)	106% (inactive)	115% (inactive)	90.8% (inactive)	98.6% (inactive)	98.2% (inactive)	99.8% (inactive)	106% (inactive)
O=C(C[P+](c1ccccc1)(c1ccccc1)c1ccccc1)c1ccccc1	102% (inactive)	84% (inactive)	110% (inactive)	84.5% (inactive)	107% (inactive)	94.6% (inactive)	87.4% (inactive)	104% (inactive)	101% (inactive)	106% (inactive)	97.5% (inactive)	87.4% (inactive)	83.6% (inactive)	94.4% (inactive)	96.7% (inactive)	74.7% (inactive)	104% (inactive)	79.5% (inactive)	70.6% (inactive)	109% (inactive)
O=C(CBr)c1ccc(OC(=O)c2ccccc2)cc1	114% (inactive)	89% (inactive)	125% (inactive)	107% (inactive)	119% (inactive)	102% (inactive)	112% (inactive)	102% (inactive)	87.9% (inactive)	87.4% (inactive)	101% (inactive)	115% (inactive)	96.5% (inactive)	112% (inactive)	95.5% (inactive)	101% (inactive)	107% (inactive)	107% (inactive)	73.3% (inactive)	112% (inactive)
CCSc1nc2ccccc2o1	111% (inactive)	100% (inactive)	118% (inactive)	112% (inactive)	110% (inactive)	96.1% (inactive)	113% (inactive)	96.3% (inactive)	106% (inactive)	109% (inactive)	102% (inactive)	113% (inactive)	88.2% (inactive)	99.9% (inactive)	101% (inactive)	92.3% (inactive)	108% (inactive)	102% (inactive)	103% (inactive)	113% (inactive)
CN(C)c1ccc(C(C#N)(c2ccccc2)c2ccc(N(C)C)cc2)cc1	60% (inactive)	26.1% (inactive)	69.9% (inactive)	79.4% (inactive)	75.3% (inactive)	58.9% (inactive)	77.9% (inactive)	16.1% (inactive)	84.7% (inactive)	55.2% (inactive)	71.8% (inactive)	14.6% (inactive)	57.1% (inactive)	63.7% (inactive)	7.62% (active)	69.4% (inactive)	81.6% (inactive)	70.5% (inactive)	51.1% (inactive)	60.2% (inactive)
OC(c1cc(-c2ccc(C(F)(F)F)cc2)nc(C(F)(F)F)c1)C1CCCCN1 (stereo not drawn)	-16.1% (active) and -94.1% (active) and 32.1% (inactive)	-47.5% (active) and -65.5% (active) and -27.9% (active)	22% (inactive) and -88.6% (active) and 60.1% (inactive)	-57.8% (active) and -85.1% (active) and -19% (active)	-94.4% (active) and -93% (active) and 39% (inactive)	-42.1% (active) and -39.4% (active) and 29.8% (inactive)	188% (inactive)	-41.7% (active) and -76.5% (active) and 40.2% (inactive)	-68.6% (active) and 68.3% (inactive) and -8.76% (active)	-77% (active) and -84.3% (active) and -76.6% (active)	-36.1% (active) and -65.7% (active) and 14.6% (inactive)	-49.8% (active) and -67.9% (active) and -54.8% (active)	18.6% (inactive) and -18% (active) and 46.3% (inactive)	33.4% (inactive) and 37% (inactive) and 53.7% (inactive)	-89% (active) and -95.4% (active) and -62% (active)	-29.2% (active) and -43.2% (active) and 17% (inactive)	-91.6% (active) and -98.8% (active) and 6.65% (active)	0.644% (active) and -95.1% (active) and 69.5% (inactive)	-55.2% (active) and -97.5% (active) and -80.7% (active)	-76.1% (active) and -93.1% (active) and 45.2% (inactive)
O=C1C=CC(=O)N1C1CCCCCCCCCCC1	88.1% (inactive)	-2.11% (active)	72.9% (inactive)	99.8% (inactive)	64% (inactive)	100% (inactive)	90.8% (inactive)	98.5% (inactive)	66.6% (inactive)	80.8% (inactive)	88.6% (inactive)	45.2% (inactive)	79.4% (inactive)	97.1% (inactive)	91.6% (inactive)	86.9% (inactive)	92.9% (inactive)	88.8% (inactive)	–	91% (inactive)
